Source: PubChem (The Scripps Research Institute Molecular Screening Center)
proKLK7 act: activates the human kallikrein-7 zymogen; P49862; purified proKLK7, EDANS-DABCYL substrate fluorescence; 100% is mature enzyme control, 0% vehicle; activation, % at 7 µM; actives 0.9% (n = 370,000);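 active means activation above the mean of all tested compounds plus 3 SD, computed per campaign excluding outliers beyond control limits, cut at about 13% in these data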
ADAM10 inh: inhibitors of human ADAM10. inhibition, % at 7 µM. actives 0.62% (n = 370,000). recombinant ADAM10, EDANS/DABCYL FRET peptide cleavage, 3 h. O14672;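 active means inhibition above a per-campaign cutoff equal to the mean of compounds falling between control-based bounds plus 3 SD, cut at about 20% in these data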;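 further: 0% = DMSO wells while the 100% control is not disclosed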
PLC-beta3 inh: blocks human PLC-beta3 enzyme activity; inhibition, % at 12.2 µM; AID 720704; Q01970; actives 0.18% (n = 370,000); Purified PLC-beta3, fluorogenic substrate, fluorescence; in the data active means inhibition above about 11%;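 further: 0% = median of compound wells on plate and 100% = full blocker control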
ADAM17 inh: ADAM17 inhibition, QFRET primary screen | inhibition, % at 6.95 µM | recombinant ADAM17, EDANS/DABCYL FRET peptide cleavage | actives 0.83% (n = 370,000) | AID 720648;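 active means inhibition above the mean of compounds lying between control limits plus 3 SD, set per campaign, cut at about 8.5% in these data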;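 further: 0% = DMSO-only wells as the low control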
PLCg1 inh: PLC-gamma1 (human) inhibition, primary screen. P19174. purified PLC-gamma1, fluorogenic substrate, fluorescence. inhibition, % at 12.2 µM. actives 0.84% (n = 370,000). AID 720700
ADAM10 confirm: confirmation of inhibitors of human ADAM10; shares compounds with ADAM10 inh; ADAM10 QFRET peptide cleavage, EDANS fluorescence; inhibition, % at 6.95 µM; actives 1% (n = 2,100);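 active means inhibition above about 20% chosen separately for each screening run, limit read from the data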;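 further: 0% = DMSO wells and 100% = marimastat wells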
ADAM17 ctr: inhibits human ADAM17 in ADAM10 exosite counter-screen; shares compounds with ADAM10 inh; ADAM17 QFRET peptide cleavage, EDANS fluorescence; inhibition, % at 6.95 µM; actives 0.5% (n = 2,100); AID 743214;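 active means mean triplicate inhibition above the solvent-only control wells' mean plus 3 SD, cut at about 12% in these data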;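 further: 0% = DMSO wells and 100% = marimastat wells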
ADAM10 ctr: inhibits human ADAM10 in ADAM17 exosite counter-screen; shares compounds with ADAM17 inh; recombinant ADAM10, EDANS/DABCYL FRET peptide cleavage, 3 h; inhibition, % at 6.95 µM; actives 47% (n = 2,900);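 active means mean inhibition over the triplicate runs exceeds the activity threshold set in the earlier primary screen, cut at about 20% in these data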;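 further: 0% = DMSO wells and 100% = marimastat wells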
ADAM17 confirm: human ADAM17 inhibition, confirmation. recombinant ADAM17, EDANS/DABCYL QFRET peptide cleavage. AID 743257. inhibition, % at 6.95 µM. shares compounds with ADAM17 inh. actives 65% (n = 2,900);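 active means mean inhibition across replicates above the hit cutoff set in the primary screen, cut at about 8.5% in these data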;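 further: 0% = DMSO wells and 100% = marimastat wells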
PLCg1 ctr: counter-screen for PLC-beta3 inhibitors: inhibitors of human PLC-gamma1. actives 3.1% (n = 3,300). shares compounds with PLCg1 inh. purified PLC-gamma1, fluorogenic substrate, fluorescence. inhibition, % at 12.3 µM
PLCb3 confirm: human PLC-beta3 inhibition, confirmation; shares compounds with PLCg1 inh; purified PLC-beta3, fluorogenic substrate fluorescence; inhibition, % at 12.3 µM; actives 1% (n = 3,300); in the data active means inhibition above about 11%
Active calls of the source: *. Shown are actives, neighbours in structure and some others; about 2.9% of the full set was active somewhere. Unless noted, no stated cut-off is given here; in the data, active means inhibition above about 9.5%; inactive means the rest.

`Cc1onc(-c2ccccc2)c1C(=O)NC(=S)NNC(=O)c1cccnc1` gave proKLK7 act 0, ADAM10 inh 24*, PLC-beta3 inh 5, ADAM17 inh 5, PLCg1 inh 10*, ADAM10 confirm 5, ADAM17 ctr 1, PLCg1 ctr -2 and PLCb3 confirm -1.
`O=[N+]([O-])c1ccc(N/N=C/c2cccc(O)c2O)c(S(=O)(=O)N2CCOCC2)c1` gave proKLK7 act -3, ADAM10 inh 30*, PLC-beta3 inh -5, ADAM17 inh 8, PLCg1 inh 15*, ADAM10 confirm 7, ADAM17 ctr 3, PLCg1 ctr -4 and PLCb3 confirm -5.
Screening CC(c1nnc(SCC(=O)N2CCc3ccccc32)n1-c1ccc(Cl)cc1)N(C)C (stereo not drawn) returned proKLK7 act 0, ADAM10 inh -1, PLC-beta3 inh 1, ADAM17 inh 3 and PLCg1 inh 4.
For O=C(NNc1ccc([N+](=O)[O-])cc1)c1ccco1 the results were proKLK7 act 0, ADAM10 inh 2, PLC-beta3 inh -2, ADAM17 inh -1 and PLCg1 inh 4.
Screening Cc1cccc(NC(=O)Cn2c(=O)n(CCc3c[nH]c4ccccc34)c(=O)c3cccnc32)c1 returned proKLK7 act -1, ADAM10 inh 20*, PLC-beta3 inh 5, ADAM17 inh 10*, PLCg1 inh 11*, ADAM10 confirm 7, ADAM17 ctr 3, ADAM10 ctr 27*, ADAM17 confirm 17*, PLCg1 ctr 0 and PLCb3 confirm 1.
For CC(=O)c1ccc(N2CCC(c3cc(-c4ccc(Cl)cc4Cl)n[nH]3)CC2)c([N+](=O)[O-])c1 the results were proKLK7 act 0, ADAM10 inh 20*, PLC-beta3 inh 1, ADAM17 inh 13*, PLCg1 inh 15*, ADAM10 confirm 13, ADAM17 ctr 4, ADAM10 ctr 44*, ADAM17 confirm 21*, PLCg1 ctr 6 and PLCb3 confirm 6.
Screening O=C(Cc1cccs1)Nc1ccc(Cl)c(S(=O)(=O)N2CCOCC2)c1 returned proKLK7 act 1, ADAM10 inh -5, PLC-beta3 inh -7, ADAM17 inh -3 and PLCg1 inh -3.
Screening Cc1ccc(NC(=O)COC(=O)CC2CC3CCC2C3)cc1S(=O)(=O)N1CCOCC1 (stereo not drawn) returned proKLK7 act 0, ADAM10 inh 23*, PLC-beta3 inh -2, ADAM17 inh 12*, PLCg1 inh 11*, ADAM10 confirm 1, ADAM17 ctr 0, ADAM10 ctr 11, ADAM17 confirm 8, PLCg1 ctr -6 and PLCb3 confirm -4.
Screening COc1ccc(OC)c(C=NNC(=O)c2ccc(NS(=O)(=O)c3cccs3)cc2)c1 returned proKLK7 act 5, ADAM10 inh -356, PLC-beta3 inh -212, ADAM17 inh -100 and PLCg1 inh -144.
Screening Cc1nn(Cc2ccccc2)c(C)c1/C=N/NC(=O)CNc1cccc(C(F)(F)F)c1 returned proKLK7 act 0, ADAM10 inh 21*, PLC-beta3 inh 0, ADAM17 inh 11*, PLCg1 inh 9.6*, ADAM10 confirm 4, ADAM17 ctr 1, ADAM10 ctr 19, ADAM17 confirm 10*, PLCg1 ctr -11 and PLCb3 confirm -5.
`COC(=O)C1(C)NC(c2ccc(O)cc2)C2C(=O)N(c3ccccc3)C(=O)C21` (stereo not drawn) gave proKLK7 act 0, ADAM10 inh -4, PLC-beta3 inh -6, ADAM17 inh -8 and PLCg1 inh -2.
`COc1ccc(NS(=O)(=O)c2ccc(NC(=S)NC(=O)C(C)C)cc2)cc1` gave proKLK7 act 0, ADAM10 inh 30*, PLC-beta3 inh 5, ADAM17 inh 12*, PLCg1 inh 11*, ADAM10 confirm 1, ADAM17 ctr 1, ADAM10 ctr 11, ADAM17 confirm 9.1*, PLCg1 ctr -3 and PLCb3 confirm -2.
COc1cccc(NC(=O)C(Sc2nnc(Nc3ccccc3C)s2)c2ccccc2)c1 (stereo not drawn) was read as proKLK7 act 0, ADAM10 inh 33*, PLC-beta3 inh 4, ADAM17 inh 14*, PLCg1 inh 10.0*, ADAM10 confirm 9, ADAM17 ctr 3, ADAM10 ctr 29*, ADAM17 confirm 15*, PLCg1 ctr 8 and PLCb3 confirm 1.
CCn1c(SCC(N)=O)nnc1-c1ccc2c(c1)OCO2 was read as proKLK7 act 1, ADAM10 inh -2, PLC-beta3 inh 2, ADAM17 inh -3 and PLCg1 inh 2.
For Cc1cccc(-n2cc(CN(C)Cc3nccn3C)c(-c3cccc(F)c3)n2)c1 the results were proKLK7 act 0, ADAM10 inh 24*, PLC-beta3 inh 4, ADAM17 inh 11*, PLCg1 inh 11*, ADAM10 confirm 3, ADAM17 ctr 1, ADAM10 ctr 12, ADAM17 confirm 10*, PLCg1 ctr -4 and PLCb3 confirm -1.
For COc1ccc(NS(=O)(=O)c2cccc(C(=O)N/N=C(/C)c3ccc(-n4ccnc4)cc3)c2)cc1 the results were proKLK7 act -1, ADAM10 inh -16, PLC-beta3 inh -7, ADAM17 inh -3 and PLCg1 inh -3.
Screening CCCCCNC(=O)C(CCc1ccccc1)n1c(=O)c(-c2ccccc2)nc2ccccc21 (stereo not drawn) returned proKLK7 act -19, ADAM10 inh -61, PLC-beta3 inh -21, ADAM17 inh -17 and PLCg1 inh -14.
Screening O=C(CSc1nnc(-c2ccccc2)n1Cc1ccco1)Nc1ccc(OCc2ccccc2)cc1 returned proKLK7 act 1, ADAM10 inh 37*, PLC-beta3 inh 7, ADAM17 inh 10.0*, PLCg1 inh 11*, ADAM10 confirm 5, ADAM17 ctr 0, ADAM10 ctr 21*, ADAM17 confirm 14*, PLCg1 ctr 1 and PLCb3 confirm 0.
